Results reported in PubChem BioAssay (NCI).
The panel holds about 79,000 compounds, 15% with a hit somewhere; the sample as a whole holds those more often. Unmarked numbers belong to inactive results. Activity calls are given as the source filed them. Rule as the data show it: active = growth inhibition above about 70%; inactive = the rest.

How the values were obtained:
[1] = NCI Yeast Anticancer Drug Screen. Data for the rad50 strain (AID 155);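 also: 0% = growth of vehicle-only cultures of the same strain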; details: S. cerevisiae rad50 strain growth inhibition; at 50.0 µM; active compounds read high
Summary of the method: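 Compounds were tested on a yeast strain with an engineered DNA damage repair alteration; the reported value is growth inhibition normalised to vehicle treatment.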

[2] = NCI Yeast Anticancer Drug Screen. Data for the mec2-1 strain (AID 157); details: S. cerevisiae mec2-1 strain, at 50.0 µM, active compounds read high
Summary of the method: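 mec2-1 yeast strain, carrying an alteration in DNA damage repair or cell cycle control, was exposed to compounds; growth inhibition was measured relative to vehicle-treated controls.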

[3] = NCI Yeast Anticancer Drug Screen. Data for the sgs1 mgt1 strain (AID 161);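 also: 0% = growth of cultures given vehicle only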; details: S. cerevisiae sgs1 mgt1 strain, at 50.0 µM, active compounds read high
Summary of the method: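 Growth of a repair-deficient yeast mutant was monitored after compound treatment and expressed as inhibition relative to vehicle-treated cultures.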

[4] = NCI Yeast Anticancer Drug Screen. Data for the cln2 rad14 strain (AID 165);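 also: 0% = growth equal to vehicle treated cultures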; details: S. cerevisiae cln2 rad14 strain, at 50.0 µM, active compounds read high
Summary of the method: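 Yeast carrying cln2 and rad14 alterations (cell cycle control and DNA damage repair) were exposed to compounds. Growth inhibition was measured against vehicle-treated controls.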

[5] = NCI Yeast Anticancer Drug Screen. Data for the bub3 strain (AID 167); details: S. cerevisiae bub3 mutant strain, at 50.0 µM, active compounds read high
Summary of the method: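 Growth of a checkpoint-deficient yeast mutant is measured after compound exposure. Values represent inhibition relative to vehicle.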

[6] = NCI Yeast Anticancer Drug Screen. Data for the mlh1 rad18 strain (AID 175); details: S. cerevisiae mlh1 rad18 strain growth inhibition; at 50.0 µM; active compounds read high
Summary of the method: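 Growth inhibition of the yeast strain was measured after compound exposure and expressed relative to vehicle-treated controls. The strain carries defined defects in DNA damage repair.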

O=C(NCCNCCO)N/N=C/c1ccc([N+](=O)[O-])cc1
growth inhibition [1]: -8.75% | growth inhibition [2]: -7.35% | growth inhibition [3]: -1.4% | growth inhibition [4]: 36.6% | growth inhibition [5]: 0.3% | growth inhibition [6]: -3.65%

COC(=O)C1(C)C(=O)NC(=O)CC1C (configuration not stated)
growth inhibition [1]: 9.65% | growth inhibition [2]: 0% | growth inhibition [3]: 1% | growth inhibition [4]: -30.5% | growth inhibition [5]: -2.5% | growth inhibition [6]: -3.2%

COC1(OC)C2(Cl)CCC1(Cl)C(OC(C)=O)C2 (configuration not stated)
growth inhibition [1]: -21.4% | growth inhibition [2]: -5% | growth inhibition [3]: 4.65% | growth inhibition [4]: 26.8% | growth inhibition [5]: -8% | growth inhibition [6]: -10.7%

CN(C)c1ccc([Si](c2ccc(N(C)C)cc2)c2ccc(N(C)C)cc2)cc1
growth inhibition [1]: -18.5% | growth inhibition [2]: 3.65% | growth inhibition [3]: -19.1% | growth inhibition [4]: -28.8% | growth inhibition [5]: -1.1% | growth inhibition [6]: 23.4%

NC(N)=NOCC(=O)O
growth inhibition [1]: -7.2% | growth inhibition [2]: -14.7% | growth inhibition [3]: -8.85% | growth inhibition [4]: -42.5% | growth inhibition [5]: 3.95% | growth inhibition [6]: -16.1%

CC(C)=NNC(=S)NC12CC3CC(CC(C3)C1)C2
growth inhibition [1]: 29.4% | growth inhibition [2]: 39.3% | growth inhibition [3]: 25.1% | growth inhibition [4]: -8.7% | growth inhibition [5]: 48.7% | growth inhibition [6]: 35%

CC(C)(C)CC(C)(C)N
growth inhibition [1]: -2.65% | growth inhibition [2]: -4.8% | growth inhibition [3]: -16.9% | growth inhibition [4]: -41.5% | growth inhibition [5]: -2.35% | growth inhibition [6]: 20.6%

Cc1c2ccccc2c(CN(C)CC(=O)NCC(=O)NCC(=O)O)c2ccccc12
growth inhibition [1]: 97.5% (active) | growth inhibition [2]: 97.7% (active) | growth inhibition [3]: 97.5% (active) | growth inhibition [4]: 97.5% (active) | growth inhibition [5]: 98.2% (active) | growth inhibition [6]: 98.5% (active)

O=c1[nH][nH]c(=O)c(Cl)c1Cl
growth inhibition [1]: 1.55% | growth inhibition [2]: 1.6% | growth inhibition [3]: -17.5% | growth inhibition [4]: 0.25% | growth inhibition [5]: -0.85% | growth inhibition [6]: 13.3%

CSc1nc(NC2OCC(O)C(O)C2O)c(Cl)c(=O)[nH]1 (configuration not stated)
growth inhibition [1]: -13.5% | growth inhibition [2]: -2.1% | growth inhibition [3]: 12.3% | growth inhibition [4]: -4.15% | growth inhibition [5]: 2.55% | growth inhibition [6]: 0.75%

[O-][n+]1onc2c1CCC(=N\O)/C2=N/Nc1ccccc1
growth inhibition [1]: -1.55% | growth inhibition [2]: -1.05% | growth inhibition [3]: -15.1% | growth inhibition [4]: 34.9% | growth inhibition [5]: 18.6% | growth inhibition [6]: 11.3%

Cc1nc(Cc2ccc(O)c(O)c2)c(C)o1
growth inhibition [1]: 6.7% | growth inhibition [2]: 13.9% | growth inhibition [3]: 3.95% | growth inhibition [4]: -17.2% | growth inhibition [5]: -18% | growth inhibition [6]: 8.2%

c1ccc2c(c1)cc1n2CC2CN=NC12 (configuration not stated)
growth inhibition [1]: -5.85% | growth inhibition [2]: 14.4% | growth inhibition [3]: -27.4% | growth inhibition [4]: 12.3% | growth inhibition [5]: -5.55% | growth inhibition [6]: 10.1%

Cc1ccc(S(=O)(=O)OCC2CC=CCC2COC(=O)c2ccc([N+](=O)[O-])cc2)cc1 (configuration not stated)
growth inhibition [1]: 33.5% | growth inhibition [2]: -5.55% | growth inhibition [3]: 12.1% | growth inhibition [4]: 15.1% | growth inhibition [5]: 6.6% | growth inhibition [6]: 6.4%

CN1CC(O)c2cc(N=NC(N)=O)c(O)cc21 (configuration not stated)
growth inhibition [1]: -16.6% | growth inhibition [2]: -9.5% | growth inhibition [3]: -4.85% | growth inhibition [4]: 5.85% | growth inhibition [5]: -7.25% | growth inhibition [6]: -2.45%

CCOC(=O)C(CC)C1=CCCCC1 (configuration not stated)
growth inhibition [1]: -21% | growth inhibition [2]: -48.7% | growth inhibition [3]: -11.2% | growth inhibition [4]: 12.3% | growth inhibition [5]: -11.2% | growth inhibition [6]: -8.55%

COC(=O)NC(=O)CCC(=O)O
growth inhibition [1]: -0.15% | growth inhibition [2]: -2.8% | growth inhibition [3]: 0.95% | growth inhibition [4]: -45.3% | growth inhibition [5]: 7% | growth inhibition [6]: 12.8%

C[N+]1(C)CCC(O)C(c2ccccc2)C1 (configuration not stated)
growth inhibition [1]: -8.9% | growth inhibition [2]: -0.45% | growth inhibition [3]: -3.5% | growth inhibition [4]: -22.5% | growth inhibition [5]: -8.1% | growth inhibition [6]: -0.7%

CC(=O)C1C(=O)C(=O)N(c2ccccc2C(C)C)C1=O (configuration not stated)
growth inhibition [1]: 19% | growth inhibition [2]: 6.55% | growth inhibition [3]: 11.9% | growth inhibition [4]: 21.4% | growth inhibition [5]: 11.9% | growth inhibition [6]: 29.5%

CCC1CCN=C(NS(=O)(=O)c2cc(C)c(Cl)cc2S)N1 (configuration not stated)
growth inhibition [1]: -29.8% | growth inhibition [2]: -5.25% | growth inhibition [3]: -25.2% | growth inhibition [4]: -18.1% | growth inhibition [5]: 4.9% | growth inhibition [6]: -33%

Cc1ccccc1/C=N\N=C\c1ccco1
growth inhibition [1]: -0.5% | growth inhibition [2]: -6.5% | growth inhibition [3]: -5.25% | growth inhibition [4]: -10.7% | growth inhibition [5]: 18.1% | growth inhibition [6]: 44.6%

CCOC(=O)/C=C/c1ccccn1
growth inhibition [1]: -15.3% | growth inhibition [2]: -9.5% | growth inhibition [3]: -35.5% | growth inhibition [4]: 11.9% | growth inhibition [5]: -12.8% | growth inhibition [6]: -25.6%

CCN(CC)c1ccc(N=Nc2ccc(C)cc2)cc1
growth inhibition [1]: -6.7% | growth inhibition [2]: -22.5% | growth inhibition [3]: -12.5% | growth inhibition [4]: -0.4% | growth inhibition [5]: -15.8% | growth inhibition [6]: 12.1%

CCOC(=O)NC(=O)c1cn(CCN2CCN(c3ncnc4nc[nH]c34)CC2)c(=O)[nH]c1=O
growth inhibition [1]: 18.9% | growth inhibition [2]: 16.6% | growth inhibition [3]: 14.4% | growth inhibition [4]: 12.7% | growth inhibition [5]: -4.3% | growth inhibition [6]: 23.1%

CN1CCC(CO)CC1
growth inhibition [1]: -12.8% | growth inhibition [2]: -2.7% | growth inhibition [3]: -2.65% | growth inhibition [4]: 9.05% | growth inhibition [5]: 11.8% | growth inhibition [6]: -8.4%

Nc1nnnn1-c1cccc(Cl)c1
growth inhibition [1]: 7.5% | growth inhibition [2]: 0.35% | growth inhibition [3]: 1.6% | growth inhibition [4]: -18.8% | growth inhibition [5]: -2.4% | growth inhibition [6]: 10.6%

Cn1c(-c2ccc3c(c2)OCO3)cc(=O)c2ccccc21
growth inhibition [1]: -11.2% | growth inhibition [2]: -17.6% | growth inhibition [3]: -4.9% | growth inhibition [4]: -4.55% | growth inhibition [5]: 4.85% | growth inhibition [6]: 0.6%

CC(C)OC(=O)N1C(=O)C2C3CCC(O3)C2C1=O (configuration not stated)
growth inhibition [1]: 9.2% | growth inhibition [2]: 8.25% | growth inhibition [3]: 15.2% | growth inhibition [4]: 10.4% | growth inhibition [5]: 9.65% | growth inhibition [6]: 16.1%

O=C(O)C1CC(Cl)C(Cl)CC1C(=O)O (configuration not stated)
growth inhibition [1]: -2.9% | growth inhibition [2]: -27.1% | growth inhibition [3]: 0.85% | growth inhibition [4]: 0.2% | growth inhibition [5]: -19.2% | growth inhibition [6]: -5.1%

Nc1c2c(nn1-c1ccccc1)C(=O)N(CCc1ccccc1)C2
growth inhibition [1]: 0.25% | growth inhibition [2]: 14.2% | growth inhibition [3]: -6.05% | growth inhibition [4]: -0.65% | growth inhibition [5]: -3.25% | growth inhibition [6]: -1.4%

CC(=O)Nc1ccc(N=C2c3ccccc3-c3ccc([N+](=O)[O-])cc32)cc1
growth inhibition [1]: -6.1% | growth inhibition [2]: -10.8% | growth inhibition [3]: 11.2% | growth inhibition [4]: -11.7% | growth inhibition [5]: -5.7% | growth inhibition [6]: -13.6%

O=[N+]([O-])c1nccn1CC(O)CN1CCCCC1 (configuration not stated)
growth inhibition [1]: 5.95% | growth inhibition [2]: -1.15% | growth inhibition [3]: 16.8% | growth inhibition [4]: -4.85% | growth inhibition [5]: -7.85% | growth inhibition [6]: 18.9%

c1ccc(C(c2ccccc2)[n+]2ccccc2)cc1
growth inhibition [1]: 4.5% | growth inhibition [2]: -1.3% | growth inhibition [3]: -6.1% | growth inhibition [4]: -11.2% | growth inhibition [5]: -5.5% | growth inhibition [6]: -6.25%

Nc1cc(Cl)cc(S(=O)(=O)O)c1O
growth inhibition [1]: 1.9% | growth inhibition [2]: -0.05% | growth inhibition [3]: -2.95% | growth inhibition [4]: -65.9% | growth inhibition [5]: 9.05% | growth inhibition [6]: -13.9%

CCC(C)CCC(C)(O)CC (configuration not stated)
growth inhibition [1]: 9.7% | growth inhibition [2]: -9.9% | growth inhibition [3]: -5.4% | growth inhibition [4]: -43.1% | growth inhibition [5]: 16.2% | growth inhibition [6]: 1.35%

CCCC(=O)Oc1c(Cl)cc(Cl)cc1-c1ccccc1
growth inhibition [1]: 12.8% | growth inhibition [2]: 12.9% | growth inhibition [3]: 37.9% | growth inhibition [4]: 8.1% | growth inhibition [5]: 28.6% | growth inhibition [6]: 1.45%

COc1ccc(CSCc2cc(OC)c(OC)c(OC)c2)cc1
growth inhibition [1]: -13.5% | growth inhibition [2]: 16.8% | growth inhibition [3]: -24.1% | growth inhibition [4]: 0.3% | growth inhibition [5]: 51.2% | growth inhibition [6]: -2.15%

CC(C)C1=CC2=CCC3C(C)(COC(=O)CSC(C)(C)C)CCCC3(C)C2CC1 (configuration not stated)
growth inhibition [1]: 14.2% | growth inhibition [2]: -2.25% | growth inhibition [3]: 31.6% | growth inhibition [4]: 18.6% | growth inhibition [5]: -1.9% | growth inhibition [6]: 20.2%

CCC(=O)OC1(C(=O)OC)CCN(C)CC1
growth inhibition [1]: 9.5% | growth inhibition [2]: 2.95% | growth inhibition [3]: -0.9% | growth inhibition [4]: 15.2% | growth inhibition [5]: 17.8% | growth inhibition [6]: 10.4%

O=C(NC(c1ccccc1)C(O)C(=O)OCc1ccc2c(c1)C(=O)c1ccccc1C2=O)c1ccccc1 (configuration not stated)
growth inhibition [1]: 10.9% | growth inhibition [2]: 15.4% | growth inhibition [3]: -23.3% | growth inhibition [4]: -0.15% | growth inhibition [5]: -8.9% | growth inhibition [6]: 20.6%

CC12CCC(NC(=O)C3CCCN3C(=O)OCc3ccccc3)CC1CCC1C2CCC2(C)C(NC(=O)C3CCCN3C(=O)OCc3ccccc3)CCC12 (configuration not stated)
growth inhibition [1]: -4.3% | growth inhibition [2]: 4.15% | growth inhibition [3]: -19.4% | growth inhibition [4]: -46% | growth inhibition [5]: -5.35% | growth inhibition [6]: -3.2%

CC(C)Cc1cccc(C(C)C)c1NC(=O)CCC(=O)N/N=C1\C(=N/NC(=O)CCC(=O)Nc2c(C(C)C)cccc2C(C)C)C(c2ccc3c(c2)OCO3)Oc2ccccc21 (configuration not stated)
growth inhibition [1]: 5.2% | growth inhibition [2]: -21.6% | growth inhibition [3]: -5% | growth inhibition [4]: -2.7% | growth inhibition [5]: 6.75% | growth inhibition [6]: 11.2%
